# Laboratory results: PubChem BioAssay (NCATS)
# Results filed as inconclusive are left out. Entries that show only a call come without a potency. Unmarked numbers belong to inactive results. Active and inactive are the calls of the source. Calls follow the shape of the dose curve; as a rule, active = well fitted curve in the direction sought with a large enough effect; inconclusive = small, poorly fitted or top-dose-only effect, or another doubt; inactive = no such curve, though single readings can be large; an effect the other way counts as inactive or inconclusive.
# What was measured:
# [1] = qHTS of pediatric cancer cell lines to identify multiple opportunities for drug repurposing: Confirmatory screen for OHS-50 cells (AID 1347128);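 also: compound exposure lasted 48 h at 37 degrees C; nearly all actives have a fitted effect of over 55% in size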; also: potency is read from the fitted curve at half-maximal effect
# Summary of the method: (§1)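 Viability after 48 h compound treatment at 37C, 500-1,000 cells/well, read as ATP luminescence with CellTiter-Glo. Primary screens used 11-point (MIPE, 0.78 nM-46 µM) or 8-point (NPC, 0.59 nM-46 µM) final concentrations; follow-up screens used 11-point dilutions.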
# [2] = qHTS of pediatric cancer cell lines to identify multiple opportunities for drug repurposing: Confirmatory screen for SK-N-SH cells (AID 1347129);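 also: cells exposed to compound for 48 h before viability read; nearly all actives have a fitted effect of over 60% in size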; also: potency is read from the fitted curve at half-maximal effect
# Summary of the method: as §1
# [3] = tested on: Zika virus NS2B-NS3 protease; test: Primary screen GU AMC qHTS for Zika virus inhibitors (AID 1347154); also: nearly all actives have a fitted effect of over 70% in size; also: potency is read from the fitted curve at half-maximal effect
# Summary of the method: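 Unlinked Zika NS2B hydrophilic domain–NS3 protease complex at 25 nM in 10 mM Tris-HCl pH 8.0, 0.01% Tween 20, with an AMC peptide substrate. Fluorescence change (340/450 nm) over 15 min at room temperature, normalized to controls, fitted to 4-parameter Hill.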
# [4] = biological target: N-terminal Xaa-Pro-Lys N-methyltransferase 1 (Homo sapiens) (UniProt Q9BV86); test: qHTS Assay for Inhibitors of N-terminal methyltransferase 1 (NTMT1): LOPAC validation of the NTMT1 SAHH-coupled ThioGlo3 Assay (AID 1347143);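 also: SAH from peptide methylation measured as thiol fluorescence via SAHH coupling and ThioGlo3; nearly all actives have a fitted effect of over 70% in size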; also: potency is read from the fitted curve at half-maximal effect
# Summary of the method: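 Steps: dispense 125nM NTMT1; pin-transfer test compounds at several concentrations, with 1uM RCC1-6 peptide as control; incubate 1 min; start with reagent holding 100uM SAM, 10uM SAHH, 15uM ThioGlo3; read at 0 and 30 min.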
# [5] = tested on: Zika virus NS2B-NS3 protease (unlinked); test: Optimization of GU AMC qHTS for Zika virus inhibitors: Unlinked NS2B-NS3 protease assay (AID 1347151); also: nearly all actives have a fitted effect of over 80% in size; also: potency is read from the fitted curve at half-maximal effect
# Summary of the method: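 In this qHTS, compounds acted on 25 nM unlinked Zika NS2B–NS3 in pH 8.0 Tris/Tween buffer. Cleavage of an AMC peptide ran 15 min at room temperature, to about 20% conversion.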
# [6] = qHTS of pediatric cancer cell lines to identify multiple opportunities for drug repurposing: Confirmatory screen for Saos-2 cells (AID 1347127); also: nearly all actives have a fitted effect of over 60% in size; also: potency is read from the fitted curve at half-maximal effect
# Summary of the method: as §1
# [7] = biological target: Furin (Homo sapiens) (UniProt P09958); test: Furin counterscreen qHTS for Zika virus inhibitors (AID 1347149);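 also: purified recombinant full-length human furin enzyme at 5 nM; fluorescence gain from furin cutting a BOC-RVRR-AMC peptide substrate over 15 min; top concentration of the series differs between compounds; nearly all actives have a fitted effect of over 70% in size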
# Summary of the method: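 Counterscreen measures cleavage of 2 microM BOC-RVRR-AMC, below its ~15 microM Km, by 5 nM full-length human furin at pH 7.0 after a 15-min compound preincubation. Inhibition derives from the 15-min fluorescence increase at 37C.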
# [8] = Confirmatory screen GU Rhodamine qHTS for Zika virus inhibitors qHTS (AID 1347157); also: potency is read from the fitted curve at half-maximal effect; nearly all actives have a fitted effect of over 70% in size
# Summary of the method: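 Noncovalent NS2B hydrophilic domain/NS3 protease complex (25 nM final) in 10 mM Tris-HCl pH 8.0, 0.01% Tween 20, preincubated 15 min with compounds (up to 114 microM), then 1.5 microM Rhodamine110 substrate. Fluorescence change over 15 min fitted to 4-parameter Hill.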
# Chain of N-terminal Xaa-Pro-Lys N-methyltransferase 1 (Homo sapiens) (Q9BV86 whole entry, looked up): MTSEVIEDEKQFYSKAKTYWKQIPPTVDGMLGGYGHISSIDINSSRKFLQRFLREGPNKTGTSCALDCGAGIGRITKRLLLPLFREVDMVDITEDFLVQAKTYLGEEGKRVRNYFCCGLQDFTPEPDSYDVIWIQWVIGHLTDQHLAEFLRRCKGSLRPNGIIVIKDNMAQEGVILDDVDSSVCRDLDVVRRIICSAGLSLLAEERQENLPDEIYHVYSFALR
# Chain of Furin (Homo sapiens) (P09958 whole entry, looked up): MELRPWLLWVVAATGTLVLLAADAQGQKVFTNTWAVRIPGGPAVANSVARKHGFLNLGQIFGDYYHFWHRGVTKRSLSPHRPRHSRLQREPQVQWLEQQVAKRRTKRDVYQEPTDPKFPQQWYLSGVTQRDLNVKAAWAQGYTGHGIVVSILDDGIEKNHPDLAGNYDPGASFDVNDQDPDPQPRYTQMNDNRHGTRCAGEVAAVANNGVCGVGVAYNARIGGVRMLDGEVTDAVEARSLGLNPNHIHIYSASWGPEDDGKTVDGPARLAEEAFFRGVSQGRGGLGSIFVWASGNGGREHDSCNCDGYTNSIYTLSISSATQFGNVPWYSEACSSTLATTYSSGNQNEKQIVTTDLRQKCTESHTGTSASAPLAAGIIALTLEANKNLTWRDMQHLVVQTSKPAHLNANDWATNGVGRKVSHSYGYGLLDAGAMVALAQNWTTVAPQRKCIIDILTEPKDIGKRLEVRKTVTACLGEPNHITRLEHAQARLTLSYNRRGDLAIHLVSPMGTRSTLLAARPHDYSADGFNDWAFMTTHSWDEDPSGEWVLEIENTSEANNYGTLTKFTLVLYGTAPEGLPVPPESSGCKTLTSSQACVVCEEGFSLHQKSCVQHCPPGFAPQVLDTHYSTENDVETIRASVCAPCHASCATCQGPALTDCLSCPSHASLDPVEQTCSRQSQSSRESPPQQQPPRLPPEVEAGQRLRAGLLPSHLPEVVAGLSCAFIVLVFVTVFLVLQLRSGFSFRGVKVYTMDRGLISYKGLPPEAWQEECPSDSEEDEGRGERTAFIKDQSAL
smiles,measurement,setting,value
CCCCC(=O)OCC(=O)[C@H]1[C@H](C)C[C@H]2[C@@H]3C[C@H](F)C4=CC(=O)C=C[C@]4(C)[C@@]3(F)[C@@H](O)C[C@@]21C,Potency,[1],20.8 µM (active)
same,Potency,[2],inactive
same,Potency,[3],inactive
Cc1nn(-c2ccccc2)c(C)c1/C=N/N1CCN(Cc2ccccc2)CC1,Potency,[4],15.8 µM (active)
same,Potency,[5],inactive
C[C@H]1C[C@H]2[C@@H]3CCC4=CC(=O)C=C[C@]4(C)[C@H]3C(=O)C[C@]2(C)[C@@]1(O)C(=O)CO,Potency,[6],3.69 µM (active)
same,Potency,[2],inactive
same,Potency,[3],inactive
CCN(CC)CC(=O)OCC(=O)[C@@]1(O)CC[C@H]2[C@@H]3CCC4=CC(=O)CC[C@]4(C)[C@H]3[C@@H](O)C[C@@]21C,Potency,[6],inactive
same,Potency,[1],inactive
same,Potency,[2],inactive
same,Potency,[3],inactive
CCC1=C[C@@H]2CN(C1)Cc1c([nH]c3ccccc13)[C@@](C(=O)OC)(c1cc3c(cc1OC)N(C)[C@H]1[C@@](O)(C(=O)OC)[C@H](OC(C)=O)[C@]4(CC)C=CCN5CC[C@]31[C@@H]54)C2,Potency,[6],0.0185 µM (active)
same,Potency,[3],inactive
O=C1NC(=O)/C(=C/c2ccc3c(c2)OC(F)(F)O3)S1,Potency,[4],inactive
same,Potency,[7],inactive
same,Potency,[8],12.4 µM (active)
CC(=O)OCC(=O)[C@@]1(O)CCC2C3CCC4=CC(=O)CC[C@]4(C)C3[C@@H](O)C[C@@]21C (some centres not stated),Potency,[1],inactive
same,Potency,[2],inactive
same,Potency,[3],inactive
CC(=O)O[C@@H]1C(=O)O[C@@H]2[C@H]1OC(=O)[C@@H]2OC(C)=O,Potency,[6],inactive
same,Potency,[1],inactive
same,Potency,[2],inactive
same,Potency,[3],inactive
CCCC(=O)O[C@]1(C(=O)COC(=O)CC)CC[C@H]2[C@@H]3CCC4=CC(=O)CC[C@]4(C)[C@H]3[C@@H](O)C[C@@]21C,Potency,[6],inactive
same,Potency,[1],inactive
same,Potency,[2],inactive
same,Potency,[3],inactive
C[N+](C)(C)CCO,Potency,[4],inactive
same,Potency,[5],inactive
Cc1nc(N)nc(N)c1-c1ccc(Cl)c(Cl)c1,Potency,[1],1.31 µM (active)
same,Potency,[2],inactive
same,Potency,[3],inactive
CC(=O)OCC(=O)[C@@]1(O)[C@H](OC(C)=O)C[C@H]2[C@@H]3CCC4=CC(=O)C=C[C@]4(C)[C@@]3(F)[C@@H](O)C[C@@]21C,Potency,[6],inactive
same,Potency,[1],inactive
same,Potency,[2],inactive
same,Potency,[3],inactive
COc1cc(/C=C/C(N)=O)cc(OC)c1OC,Potency,[1],inactive
same,Potency,[2],inactive
CC(=O)[C@@]1(O)CC[C@H]2[C@@H]3C[C@H](C)C4=CC(=O)CC[C@]4(C)[C@H]3CC[C@@]21C,Potency,[6],inactive
same,Potency,[1],inactive
same,Potency,[2],inactive
same,Potency,[3],inactive
COc1c(C)c2c(c(O)c1C/C=C(\C)CCC(=O)OCCN1CCOCC1)C(=O)OC2,Potency,[6],inactive
same,Potency,[5],21.5 µM (active)
CC(C)(C)CC(=O)OCC(=O)[C@@]1(O)CC[C@H]2[C@@H]3CCC4=CC(=O)C=C[C@]4(C)[C@H]3[C@@H](O)C[C@@]21C,Potency,[6],inactive
same,Potency,[1],inactive
same,Potency,[2],inactive
same,Potency,[3],inactive
CCC(=O)O[C@]1(C(=O)COC)[C@@H](C)C[C@H]2[C@@H]3CCC4=CC(=O)C=C[C@]4(C)C3(F)[C@@H](O)C[C@@]21C (some centres not stated),Potency,[1],inactive
same,Potency,[2],inactive
same,Potency,[3],inactive
CCCCC(CC)CNC(=O)CC(C)OC(=O)CCC(=O)O (configuration not stated),Potency,[1],inactive
same,Potency,[2],inactive
same,Potency,[3],inactive
Cc1ccc(C(=O)Oc2ccc(C(O)CNC(C)(C)C)cc2OC(=O)c2ccc(C)cc2)cc1 (configuration not stated),Potency,[6],inactive
same,Potency,[3],inactive
CC(C)N(CCC(=O)c1ccc2ccccc2c1)Cc1ccccc1,Potency,[4],inactive
same,Potency,[5],26.7 µM (active)
O=c1[nH]sc2cc(Cl)ccc12,Potency,[2],inactive
same,Potency,[3],inactive
CC[C@@]1(O)C(=O)OCc2c1cc1n(c2=O)Cc2c-1nc1ccccc1c2/C=N/OC(C)(C)C,Potency,[6],0.0165 µM (active)
same,Potency,[1],0.0369 µM (active)
same,Potency,[2],1.87 µM (active)
same,Potency,[3],14.4 µM (active)
N=C(N)c1ccc(OCCCOc2ccc(C(=N)N)cc2)cc1,Potency,[6],inactive
same,Potency,[1],inactive
same,Potency,[2],inactive
same,Potency,[3],inactive
Brc1ccc([C@H]2CN3CCSC3=N2)cc1,Potency,[4],79.4 µM (active)
Cc1cc(OCCOCC[N+](C)(C)Cc2ccccc2)ccc1C(C)(C)CC(C)(C)C,Potency,[6],7.37 µM (active)
same,Potency,[1],14.7 µM (active)
same,Potency,[2],20.9 µM (active)
CO[C@@H]1[C@@H](OC)[C@H](C)[C@@](O)(CC(=O)O)O[C@H]1[C@H](C)[C@H]1O[C@@]2(CC[C@@](C)([C@H]3CC[C@@](C)([C@@H]4O[C@@H]([C@H]5O[C@](C)(O)[C@H](C)C[C@@H]5C)C[C@@H]4OC4C[C@H](OC)[C@@H](OC)[C@H](C)O4)O3)O2)C[C@H](O)[C@H]1C (some centres not stated),Potency,[6],1.17 µM (active)
same,Potency,[1],0.657 µM (active)
same,Potency,[2],1.48 µM (active)
same,Potency,[3],inactive
CN(C)CCN(Cc1ccsc1)c1ccccn1,Potency,[6],inactive
same,Potency,[2],inactive
same,Potency,[3],inactive
Nc1ccc2cc3ccc(N)cc3nc2c1,Potency,[1],20.8 µM (active)
same,Potency,[2],5.26 µM (active)
